Results published in PubChem BioAssay (EPA / NIEHS).
Inconclusive results are not listed. Active and inactive are the calls of the source. How the source made its calls: active means hit-call score of the fitted dose curve at least 0.9, where 1 is the maximum; inconclusive means response in the unintended direction; inactive means score below 0.9.

Assay: Tanguay_ZF_120hpf_JAW_legacy: (Legacy) Oregon State University Tanguay Lab 120 Hour Post-fertilization zebrafish Assay for Jaw Malformation (AID 2283638);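 on AC50: active means more embryos with jaw malformation than DMSO controls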
Procedure: Tanguay_ZF_120hpf_legacy is a whole embryo, multiplexed endpoint assay using zebrafish larvae exposed for 120 hours post fertilization on a 96-well plate.Tanguay_ZF_120hpf_JAW_legacy is one of one assay component(s) measured or calculated from the Tanguay_ZF_120hpf_legacy assay. It is designed to make measurements of zebrafish development as detected with brightfield microscopy of developing zebrafish embryos.Data from the assay component Tanguay_ZF_120hpf_JAW_legacy was analyzed into 1 assay endpoints. This assay endpoint, Tanguay_ZF_120hpf_JAW_legacy, was analyzed in the positive analysis fitting direction relative to DMSO as the negative control and baseline of activity. Using a type of morphology reporter, gain-of-signal activity can be used to understand changes in developmentals as they relate to the whole embryo. To generalize the intended target to other relatable targets, this assay endpoint is annotated to the zebrafish development intended target family, where the subfamily is embryonic jaw development.
Zebrafish husbandry: Tropical 5D wild-type adult zebrafish were housed in at an approximate density of 1000 per 100 gallon tank at the Sinnhuber Aquatic Research Laboratory, Oregon State University, Corvallis, OR. Each tank was kept at standard laboratory conditions of 28C on a 14-h light/10-h dark photoperiod in fish water consisting of reverse osmosis water supplemented with a commercially available salt (Instant Ocean). Spawning funnels were placed into the tanks the night prior, and embryos were collected and staged. To increase bioavailability, the chorion was enzymatically removed using pronase (63.6mg/ml, >/= 3.5U/mg, Sigma-Aldrich: P5147) at 4 hours post fertilization (hpf) using a custom automated dechorionator.Chemical exposures: Six hpf dechorionated embryos were placed 1 embryo per well in a 96-well plate prefilled with 90 ul of EM using automated embryo placement systems (AEPS). Ten microliters of each row of dilution plate 2 was added to 2 exposure plates. The final DMSO concentration used was 0.64% (vol/vol). Thirty-two embryos were also exposed to 5uM trimethyltin chloride (positive control). Plates were sealed to prevent evaporation and foil covered to reduce light exposure and kept in a 28C incubator. Embryos were statically exposed until 120 hpf. At 24 hpf, embryos were assessed for photomotor response using a custom photomotor response analysis tool (PRAT) and for developmental toxicity endpoints (MO24: mortality at 24 hpf, DP: developmental progression, SM: spontaneous movement, and NC: notochord distortion). At 120 hpf, locomotor activity was measured using Viewpoint Zebralab and assessed for 18 endpoints. Zebrafish acquisition and analysis program (ZAAP), a custom program designed to inventory, acquire, and manage zebrafish data, was used to collect developmental endpoints as either present or absent (i.e., binary responses were recorded). If mortality occurred for an embryo (at either 24 or 120 hpf), the non-mortality endpoints were not measured.

Row | SMILES | outcome | AC50
1 | NNC(=O)c1ccncc1 | inactive | 
2 | OC(CCl)CCl | inactive | 
3 | Cc1ncc([C@@H](CCCCCCc2ccc3c(n2)NCCC3)CC(=O)O)cn1 | inactive | 
4 | CC(C)CC(C)O (stereo not given) | inactive | 
5 | CCCCOC(=O)c1ccccc1 | inactive | 
6 | Cn1cc[nH]c1=S | inactive | 
7 | O=S1(=O)CCCO1 | inactive | 
8 | CCCCCOC(C)=O | inactive | 
9 | CCc1cccc(CC)c1N | inactive | 
10 | CCn1nc(C)c2c1C(=O)NCC(c1ccc(O)cc1)=N2 | inactive | 
11 | CCCCCCOC(=O)CC(CC(=O)OCCCCCC)(OC(=O)CCC)C(=O)OCCCCCC | inactive | 
12 | CCCC(CCC)C(=O)O | inactive | 
13 | CC(C)C(=O)Nc1ccc([N+](=O)[O-])c(C(F)(F)F)c1 | inactive | 
14 | CC(=O)c1ccccc1 | inactive | 
15 | CCCCCCCCCCCCCCCCOS(=O)(=O)O | inactive | 
16 | CCCCCCCC/C=C\CCCCCCCC(=O)OC[C@@H](O)[C@H]1OC[C@H](O)[C@H]1O | inactive | 
17 | CCCCCCCCCCCCCCO | inactive | 
18 | C=CCc1cc(S(=O)(=O)c2ccc(O)c(CC=C)c2)ccc1O | inactive | 
19 | Cc1nccn1-c1ccc(Sc2cccc(C3(C(N)=O)CCOCC3)c2)cc1 | inactive | 
20 | COc1cc2c(c(OC)c1OC)-c1ccc(OC)c(=O)cc1[C@@H](NC(C)=O)CC2 | inactive | 

Row | SMILES | outcome | AC50
21 | c1ccc(C(O[C@@H]2CCCN(CCc3ccc4c(c3)OCO4)C2)c2ccccc2)cc1 |  | 44.8 µM (active)
22 | CCCCCCCCN(C)C | inactive | 
23 | C[C@@H](Oc1ccc(CNC(=O)c2cccnc2Oc2ccc3c(c2)OCO3)c(F)c1)C(=O)O | inactive | 
24 | COCc1nnc(-c2ccc[n+]([O-])c2)n1-c1c(Cl)c(Cl)cc2[nH]c(=O)c(=O)[nH]c12 | inactive | 
25 | COc1cc(C(C)C)c2c(c1)S(=O)(=O)N(COc1cc(=O)n3cccc(OCCN4CCCCC4)c3n1)C2=O | inactive | 
26 | OC[C@H]1O[C@@](CO)(O[C@H]2O[C@H](CO)[C@@H](O)[C@H](O)[C@H]2O)[C@@H](O)[C@@H]1O | inactive | 
27 | O=C(O)c1cccc(C[C@@H]2COc3ccc(OCc4nc5cc(F)ccc5s4)cc3[C@@H]2O)c1 |  | 9.13 µM (active)
28 | Cc1ccc(S(=O)(=O)NC(=O)NN2CCCCCC2)cc1 | inactive | 
29 | CCCc1ccccc1 | inactive | 
30 | CCCOc1ccc(S(=O)(=O)N2CCN(CC)CC2)cc1-c1nc2c(CC)n(Cc3ccccn3)nc2c(=O)[nH]1 | inactive | 
31 | c1ccc2cc3ccccc3cc2c1 | inactive | 
32 | NC(=O)N1c2ccccc2C=Cc2ccccc21 | inactive | 
33 | Cn1c(=O)c2[nH]cnc2n(C)c1=O | inactive | 
34 | O=c1[nH]cnc2c1ncn2[C@H]1CC[C@@H](CO)O1 | inactive | 
35 | Nc1ccn([C@@H]2O[C@H](CO)[C@@H](O)[C@@H]2O)c(=O)n1 | inactive | 
36 | CCCCCCCCCC | inactive | 
37 | OC[C@H]1O[C@@H]2O[C@H]3[C@H](O)[C@@H](O)[C@@H](O[C@H]4[C@H](O)[C@@H](O)[C@@H](O[C@H]5[C@H](O)[C@@H](O)[C@@H](O[C@H]6[C@H](O)[C@@H](O)[C@@H](O[C@H]7[C@H](O)[C@@H](O)[C@@H](O[C@H]1[C@H](O)[C@H]2O)O[C@@H]7CO)O[C@@H]6CO)O[C@@H]5CO)O[C@@H]4CO)O[C@@H]3CO | inactive | 
38 | c1ccc2ncccc2c1 | inactive | 
39 | CC[C@H](C)C(=O)O[C@H]1C[C@H](O)C=C2C=C[C@H](C)[C@H](CC[C@@H](O)C[C@@H](O)CC(=O)O)[C@H]21 | inactive | 
40 | CC1(C)C(=O)N(Cl)C(=O)N1Cl | inactive | 
